Assay results: PubChem BioAssay (NCATS)
Several values for one entry are separate records, joined by “and”; a condition that tells them apart may be missing. Identical values can stand only once. Values without a mark were called inactive. Inconclusive results are not listed. Where a call stands in place of a potency, no number is given. Activity calls are given as the source filed them. Unless noted, the call rests on the fitted dose curve; in most records, active means well fitted curve in the direction sought with a large enough effect; inconclusive means small, poorly fitted or top-dose-only effect, or another doubt; inactive means no such curve, though single readings can be large; an effect the other way counts as inactive or inconclusive.

What was measured:
[1] = Cellular Toxicity (caspase-3) HepG2 (AID 654);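 further: cells exposed to compound for 16 hours before reading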
Method in brief: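 HepG2 cells (1500/well) in complete medium were treated with compounds for 16 hr at 37 °C. Caspase-3/7 activity was then read as luminescence from peptide-aminoluciferin cleavage. AC50 came from Hill fits, normalized to DMSO and 100 uM tamoxifen.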

[2] = Cellular Toxicity (caspase-3) Jurkat (AID 655);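 further: cells exposed to compound for 16 h at 37 °C before reading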
Method in brief: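 Jurkat cells (5000/well) in complete medium exposed 16 h at 37 C; caspase-3/7 activity read by Caspase-Glo luminescence after 20 min at room temperature. Normalized to DMSO and 100 uM tamoxifen; AC50 from Hill fits.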

[3] = Cellular Toxicity (caspase-3) HUV-EC-C (AID 656)
Method in brief: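 HUV-EC-C cells (1000/well) in complete medium, compound-treated 16 h at 37 °C; caspase-3/7 activity read by Caspase-Glo 3/7 luminescence. Normalized to DMSO (basal) and 100 uM tamoxifen (100%); AC50 from Hill-equation concentration-response fits.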

[4] = Cellular Toxicity (caspase-3) SHSY5Y (AID 657)
Method in brief: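 SH-SY5Y human neuroblastoma cells, 1500/well, exposed to compound for 16 hours at 37 °C in complete medium. Caspase-3/7 activity read by Caspase-Glo luminescence after 1 hr at room temperature, normalized to DMSO and 10 uM staurosporine; AC50 from Hill fit.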

[5] = Cellular Toxicity (caspase-3) BJ (AID 658)
Method in brief: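 Readout: Caspase-Glo 3/7 luminescence increase in BJ cells after 16 hr treatment at 37 °C. Staurosporine and tamoxifen served as positive controls; AC50 values came from Hill modelling of data normalized to DMSO and 10 uM staurosporine.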

[6] = Cellular Toxicity (caspase-3) MRC-5 (AID 659)
Method in brief: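 Concentration-dependent caspase 3/7 activation is measured in human normal lung fibroblasts (MRC-5) following 16-hour treatment. AC50 values come from standard Hill-equation modeling of luminescence normalized to DMSO and 10 uM staurosporine.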

[7] = Cellular Toxicity (caspase-3) Mesangial (AID 660);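 further: cells exposed to compound for 16 h before the caspase read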
Method in brief: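 Human renal glomerular mesangial cells (1000/well) were treated with compounds for 16 h at 37 °C in complete medium, then caspase 3/7 activity was read by Caspase-Glo luminescence. Data were normalized to DMSO and 100 uM tamoxifen; AC50 from Hill fits.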

[8] = Cellular Toxicity (caspase-3) SK-N-SH (AID 661)
Method in brief: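 SK-N-SH human neuroblastoma cells (1500/well) were treated with compounds for 16 hr at 37 °C in complete medium; caspase 3/7 activity was read by Caspase-Glo luminescence. AC50 came from Hill fits of data normalized to DMSO and 10 uM staurosporine.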

[9] = Cellular Toxicity (caspase-3) H-4-II-E (AID 663);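 further: cells exposed to compound for 16 hr before readout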
Method in brief: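 Apoptosis induction is scored as increased luminescence from caspase 3/7 substrate cleavage in rat hepatoma H-4-II-E cells exposed to compound for 16 hr. Activity is scaled between DMSO and 100 uM tamoxifen.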

[10] = Cellular Toxicity (caspase-3) Hek293 (AID 664);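 further: cells exposed to compound for 16 h at 37 °C before readout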
Method in brief: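 HEK293 cells were exposed to compounds in complete medium for 16 hr at 37 °C, then caspase-3/7 activity was read by Caspase-Glo 3/7 luminescence after 20 min at room temperature. Data normalized to DMSO and 100 uM tamoxifen; AC50 from Hill fits.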

[11] = Cellular Toxicity (caspase-3) N2a (AID 665);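 further: compound exposure lasted 16 h at 37 °C before readout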
Method in brief: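 Mouse N2a neuroblastoma cells (1500/well) were treated with compounds for 16 h at 37 °C, then caspase-3/7 activity was read by Caspase-Glo luminescence after 1 h at room temperature. Data were normalized to DMSO and 10 uM staurosporine; AC50 from Hill fits.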

[12] = Cellular Toxicity (caspase-3) NIH 3T3 (AID 666);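 further: caspase signal read after 16 h compound exposure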
Method in brief: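 Mouse NIH 3T3 fibroblasts (1000 cells/well) were treated with compound for 16 hr at 37°C in complete medium; caspase-3/7 activity was read by Caspase-Glo luminescence. Normalized to DMSO and 100 uM tamoxifen; AC50 from Hill fits.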

[13] = Cellular Toxicity (caspase-3) Renal Proximal Tubule (AID 667);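 further: cells exposed to compound for 16 hours at 37 °C before detection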
Method in brief: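 Freshly isolated primary rat kidney proximal tubule cells, 1000/well, treated 16 hr at 37 °C, then Caspase-Glo 3/7 luminescence after 1 hr. Normalized to DMSO and 10 uM staurosporine; AC50 from Hill fit.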

[14] = qHTS assay to identify small molecules that stimulate interleukin-8 (IL-8) secretion (AID 651758; active means well fitted activation curve with a large enough effect in the signal ratio; the % refers to the signal ratio)
Method in brief: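 Secreted IL-8 measured by TR-FRET sandwich (cryptate and XL665 antibodies) from THP-1 cells exposed to compound overnight (16 hrs, 37 C).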

[15] = biological target: Peroxisome proliferator-activated receptor alpha (Homo sapiens) (UniProt Q07869); experiment: qHTS assay for small molecule agonists of the peroxisome proliferator-activated receptor alpha (PPARalpha) signaling pathway (AID 651778); conditions: PathHunter PPARalpha complementation, chemiluminescence, 6 h; stronger effect = higher value
Method in brief: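 Chemiluminescence from complemented enzyme reported PPARalpha activation in cells after 6 hr of compound treatment at 37 C. The detection reagent was incubated for 60 min at room temperature, and compounds were scored as agonists.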

[16] = qHTS assay for small molecule agonists of the antioxidant response element (ARE) signaling pathway measured by Nrf2-dependant transcriptional activity (AID 720636; active means well fitted curve in the direction sought with a large enough effect in the repeat runs; an effect the other way counts as inactive or inconclusive;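 further: HepG2 cells with an ARE-driven luciferase reporter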)
Method in brief: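 Attachment 6 hr at 37 C, then compound versus DMSO vehicle for 16 hr in ARE-luc HepG2 cells (1% dialyzed FBS); luminescence recorded 30 min after ONE-Glo addition at room temperature.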

[17] = qHTS assay for small molecule antagonists of the retinoid-related orphan receptor gamma (ROR-gamma) signaling pathway - cell viability counter screen (AID 720652; active means well fitted curve in the direction sought with a large enough effect in the repeat runs; an effect the other way counts as inactive or inconclusive;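 further: CHO reporter cells with doxycycline-induced ROR-gamma expression; series mostly up to about 92 µM; compound exposure lasted 16 hr before ATP read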)
Method in brief: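 Counter screen in CHO cells carrying TET-inducible ROR-gamma and an ROR response element-luciferase reporter; cells plated 5 hr, compound pinned, doxycycline added, then 16 hr at 37 C. Viability read as intracellular ATP by CellTiter-Glo luminescence.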

[18] = qHTS assay for small molecule agonists of the antioxidant response element (ARE) signaling pathway measured by Nrf2-dependant transcriptional activity - cell viability counter screen (AID 720653; active means well fitted curve in the direction sought with a large enough effect in the repeat runs; an effect the other way counts as inactive or inconclusive); conditions: ARE-bla HepG2 viability, CellTiter-Glo ATP luminescence, 16 h; stronger effect = lower value
Method in brief: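 Cytotoxicity counter screen: intracellular ATP quantified by CellTiter-Glo luminescence in the same ARE-bla HepG2 plates, after 16 h compound exposure and a 2 h beta-lactamase substrate step.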

[19] = qHTS assay for cell viability of HEK293 cells (AID 743288); conditions: ATP luminescence (CellTiter-Glo), 18 h, stronger effect = lower value; further: nearly all actives have a fitted effect of over 50% in size
Method in brief: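 Parental HEK293 cells, 2,000 per well, preincubated at least 5 h at 37 C, then exposed to compounds in DMSO for 18 h at 37 C. Viability by CellTiter-Glo ATP luminescence after 30 min at room temperature.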

[20] = qHTS assay for cell viability of the p53RE-bla HCT-116 cell line (AID 743292); further: potency means the concentration at half of the fitted maximal effect; nearly all actives have a fitted effect of over 55% in size
Method in brief: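 Compound-exposed HCT-116 (p53RE-bla) cells, 4,000 per well, were kept 16 h at 37 C following a 5 h preincubation. Cell number was estimated from total ATP by CellTiter-Glo luminescence read after 30 min at room temperature.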

Chain of Peroxisome proliferator-activated receptor alpha (Homo sapiens) (Q07869 whole entry, looked up): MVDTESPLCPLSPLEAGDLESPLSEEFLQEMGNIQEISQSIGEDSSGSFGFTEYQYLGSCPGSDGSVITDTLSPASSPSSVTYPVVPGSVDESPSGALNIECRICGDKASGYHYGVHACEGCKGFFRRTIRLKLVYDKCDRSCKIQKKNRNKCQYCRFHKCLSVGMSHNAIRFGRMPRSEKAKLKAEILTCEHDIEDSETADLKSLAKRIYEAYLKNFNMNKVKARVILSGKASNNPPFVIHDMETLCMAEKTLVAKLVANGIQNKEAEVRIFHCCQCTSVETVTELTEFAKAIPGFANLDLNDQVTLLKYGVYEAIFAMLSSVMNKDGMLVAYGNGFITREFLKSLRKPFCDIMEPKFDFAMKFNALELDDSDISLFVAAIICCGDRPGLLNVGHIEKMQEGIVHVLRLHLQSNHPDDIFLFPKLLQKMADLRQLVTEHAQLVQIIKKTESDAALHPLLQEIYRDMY

With `CC(C)(c1cc(Br)c(O)c(Br)c1)c1cc(Br)c(O)c(Br)c1` the outcome [1] was “inactive”, the outcome [2] was “inactive” and the outcome [3] was “inactive”. The outcome [4] was “inactive”, the outcome [5] was “inactive” and the outcome [6] was “inactive”. The outcome [7] was “inactive”, the outcome [8] was “inactive” and the outcome [9] was “inactive”. For the same compound, the outcome [10] was “inactive”, the outcome [11] was “inactive” and the outcome [12] was “inactive”. For the same compound, the outcome [13] was “inactive”, the outcome [14] was “inactive” and the max response [15] was -7.23% and -3.95% and -1.86%. The outcome [16] was “inactive”, the outcome [17] was “inactive” and the max response [18] was 4.4% and -1.06% and -0.187%. For the same compound, the max response [19] was 5.04% and -1.46% and -3.35% and the Potency [20] was 44.7 µM (active).
